Data taken from PubChem BioAssay (NCATS).
Inconclusive results are not listed. Active and inactive are the calls of the source. Unless noted, calls follow the shape of the dose curve; as a rule, active = well fitted curve in the direction sought with a large enough effect; inconclusive = small, poorly fitted or top-dose-only effect, or another doubt; inactive = no such curve, though single readings can be large; an effect the other way counts as inactive or inconclusive.

Columns and labels:
[1] = molecular target: DNA repair nuclease/redox regulator APEX1 (Homo sapiens) (UniProt P27695); assay: qHTS Validation Assay for Inhibitors of the Human Apurinic/apyrimidinic Endonuclease 1 (APE1) (AID 1705;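 also: TAMRA fluorescence gain over two minutes as APE1 cuts a quenched THF abasic duplex; series mostly up to about 57 µM; % is scaled to controls: 0 for no effect and ±100 for the full control effect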)
In short: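 Read-out: TAMRA fluorescence (525 nm ex, 598 nm em) from cleavage of a quenched THF abasic-site duplex, 50 nM final; activity taken as intensity change between third and first of three reads 60 s apart.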

[2] = Counterscreen for APE1 Inhibitors: Fluorescent Dye Displacement Validation Assay (AID 1707);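 also: plate controls were ThO with dsDNA and no compound for no effect and ThO without dsDNA for full effect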
In short: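 Endpoint fluorescence read at 480 nm excitation / 540 nm emission; DNA-binding compounds lower signal by displacing 250 nM Thiazole Orange from 50 nM dsDNA containing a tetrahydrofuran abasic site, Tris-HCl pH7.5 buffer with NaCl and MgCl2.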

[3] = molecular target: Endonuclease 4 (Escherichia coli (strain K12)) (UniProt P0A6C1); assay: Counterscreen for APE1 Inhibitors: qHTS Validation Assay for Inhibitors of Endonuclease IV (AID 1708); also: % is scaled to controls: 0 for no effect and ±100 for the full control effect
In short: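 Incision of a double-stranded 50 nM TAMRA/BHQ-2 abasic substrate was followed kinetically (525/598 nm, reads every 60 s) after 15 min enzyme–compound preincubation with 2 nM EndoIV in pH 7.5 Tris buffer with MgCl2, DTT and Tween-20; concentration-response format.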

[4] = qHTS for differential inhibitors of proliferation of Plasmodium falciparum line 7G8 (AID 1815);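 also: potency is read from the fitted curve at half-maximal effect; parasite growth measured after three days of incubation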
[5] = qHTS for differential inhibitors of proliferation of Plasmodium falciparum line GB4 (AID 1816); conditions: Potency: Plasmodium falciparum GB4 proliferation inhibition;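 also: potency is read from the fitted curve at half-maximal effect; parasite growth measured after 72 h incubation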
[6] = qHTS for differential inhibitors of proliferation of Plasmodium falciparum line 3D7 (AID 1876); also: potency is read from the fitted curve at half-maximal effect
[7] = qHTS for differential inhibitors of proliferation of Plasmodium falciparum line W2 (AID 1883); conditions: Potency: Plasmodium falciparum W2 proliferation inhibition;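 also: potency is read from the fitted curve at half-maximal effect; parasites grown with compound for 72 h before lysis and staining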
[8] = molecular target: ATP-dependent DNA helicase Q1 (Homo sapiens) (UniProt P46063); assay: qHTS Validation Assay for Inhibitors of RecQ-Like Dna Helicase 1 (RECQ1) (AID 2353);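 also: plate controls were DMSO vehicle for no effect and enzyme-free control for full effect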
In short: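 RECQ1T1 50 nM; forked duplex (20 bp + 30-nt ss tails) 200 nM, ATP 2 mM final; pH 8.0, 2 mM MgCl2, 2.5 ug/ml poly(dI-dC); 15 min compound preincubation; discontinuous kinetic read over 2 h at RT.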

[9] = molecular target: RecQ-like DNA helicase BLM (Homo sapiens) (UniProt P54132); assay: qHTS Validation Assay for Inhibitors of Bloom's syndrome helicase (BLM) (AID 2364);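 also: plate controls were DMSO vehicle for no effect and enzyme-free control for full effect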
Sequence of RecQ-like DNA helicase BLM (Homo sapiens) (P54132 whole entry, looked up): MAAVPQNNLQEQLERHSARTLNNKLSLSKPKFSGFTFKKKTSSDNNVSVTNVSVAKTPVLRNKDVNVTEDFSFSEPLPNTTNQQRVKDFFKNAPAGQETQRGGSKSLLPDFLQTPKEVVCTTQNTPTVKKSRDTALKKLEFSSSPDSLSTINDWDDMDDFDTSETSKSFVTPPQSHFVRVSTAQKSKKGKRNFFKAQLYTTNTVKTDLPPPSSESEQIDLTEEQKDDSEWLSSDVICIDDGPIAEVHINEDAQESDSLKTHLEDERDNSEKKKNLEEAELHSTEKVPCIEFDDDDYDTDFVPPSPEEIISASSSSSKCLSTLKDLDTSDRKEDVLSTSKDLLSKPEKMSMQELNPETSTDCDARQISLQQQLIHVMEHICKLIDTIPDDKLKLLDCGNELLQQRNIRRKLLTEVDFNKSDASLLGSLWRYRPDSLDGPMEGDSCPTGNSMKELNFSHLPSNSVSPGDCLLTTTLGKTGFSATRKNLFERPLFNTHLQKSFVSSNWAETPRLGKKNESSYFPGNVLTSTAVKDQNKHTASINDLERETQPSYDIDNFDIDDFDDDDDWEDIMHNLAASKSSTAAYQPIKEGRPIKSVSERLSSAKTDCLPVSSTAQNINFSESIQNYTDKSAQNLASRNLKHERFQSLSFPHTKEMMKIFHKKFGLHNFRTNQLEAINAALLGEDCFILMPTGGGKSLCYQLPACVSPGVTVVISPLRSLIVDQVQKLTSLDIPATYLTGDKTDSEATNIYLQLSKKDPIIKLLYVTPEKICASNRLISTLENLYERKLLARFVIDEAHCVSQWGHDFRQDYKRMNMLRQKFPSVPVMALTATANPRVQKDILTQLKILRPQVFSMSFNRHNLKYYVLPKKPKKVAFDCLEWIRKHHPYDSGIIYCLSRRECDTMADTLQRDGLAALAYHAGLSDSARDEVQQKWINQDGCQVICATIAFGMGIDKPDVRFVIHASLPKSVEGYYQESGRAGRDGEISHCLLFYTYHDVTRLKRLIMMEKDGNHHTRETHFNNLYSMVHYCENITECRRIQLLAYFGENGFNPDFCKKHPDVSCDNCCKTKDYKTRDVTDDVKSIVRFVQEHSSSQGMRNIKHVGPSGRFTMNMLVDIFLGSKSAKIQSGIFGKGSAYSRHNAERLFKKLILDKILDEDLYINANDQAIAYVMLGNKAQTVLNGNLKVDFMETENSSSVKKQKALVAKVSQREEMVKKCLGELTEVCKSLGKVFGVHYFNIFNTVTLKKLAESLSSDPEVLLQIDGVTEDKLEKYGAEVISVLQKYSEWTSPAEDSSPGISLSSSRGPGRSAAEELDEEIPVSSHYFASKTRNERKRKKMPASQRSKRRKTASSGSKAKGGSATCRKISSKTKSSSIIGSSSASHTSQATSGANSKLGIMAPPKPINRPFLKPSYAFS
In short: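 Forked 20-bp duplex substrate (200 nM, TAMRA/BHQ-2) plus 2 mM ATP added after 15 min compound preincubation with 50 nM enzyme, pH 8.0, poly(dI-dC) 2.5 ug/ml. Strand separation followed by fluorescence (525/598 nm) over 2 h, normalized to enzyme-free and DMSO controls.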

[10] = Quantitative high throughput screen for delayed death inhibitors of the malarial parasite plastid, 96 hour incubation (AID 488745); also: series mostly up to about 29 µM; % is scaled to controls: 0 for no effect and ±100 for the full control effect; nearly all actives have a fitted effect of over 70% in size
In short: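 Decreased firefly luciferase luminescence indicates inhibited growth of reporter-integrated P. falciparum after two generations (96 h, 37 C, 5% CO2). Infected erythrocytes at 0.1% parasitemia, 2% hematocrit, in Albumax-supplemented RPMI 1640.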

[11] = molecular target: Thyrotropin receptor (Homo sapiens) (UniProt P16473); assay: qHTS Assay for Antagonists of the Thyroid Stimulating Hormone Receptor (AID 488980); also: series mostly up to about 58 µM; 0% is about no effect
Sequence of Thyrotropin receptor (Homo sapiens) (P16473 whole entry, looked up): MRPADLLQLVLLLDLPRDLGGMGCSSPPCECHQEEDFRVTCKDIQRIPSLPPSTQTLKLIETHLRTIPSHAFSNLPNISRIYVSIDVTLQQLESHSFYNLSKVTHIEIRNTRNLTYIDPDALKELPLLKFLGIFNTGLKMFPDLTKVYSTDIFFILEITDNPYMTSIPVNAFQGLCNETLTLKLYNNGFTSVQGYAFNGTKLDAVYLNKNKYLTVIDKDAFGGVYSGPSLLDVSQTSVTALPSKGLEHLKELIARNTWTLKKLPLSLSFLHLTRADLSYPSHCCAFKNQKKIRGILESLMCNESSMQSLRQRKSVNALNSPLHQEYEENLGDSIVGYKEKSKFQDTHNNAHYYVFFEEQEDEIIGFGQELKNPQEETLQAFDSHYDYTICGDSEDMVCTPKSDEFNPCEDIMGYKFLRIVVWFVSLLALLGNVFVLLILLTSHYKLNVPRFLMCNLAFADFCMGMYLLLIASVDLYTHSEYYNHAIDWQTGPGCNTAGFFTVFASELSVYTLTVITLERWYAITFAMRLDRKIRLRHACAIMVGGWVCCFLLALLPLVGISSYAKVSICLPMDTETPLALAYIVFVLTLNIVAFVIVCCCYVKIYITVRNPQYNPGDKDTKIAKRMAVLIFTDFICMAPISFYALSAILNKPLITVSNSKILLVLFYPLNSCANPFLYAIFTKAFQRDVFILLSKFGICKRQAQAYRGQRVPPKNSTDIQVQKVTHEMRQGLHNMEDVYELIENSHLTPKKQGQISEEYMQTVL
In short: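 TSHR-HEK293 cells; 70 uM RO 20-1724 PDE inhibitor; compound + EC80 TSH (4 nM final); anti-cAMP cryptate antibody/cAMP-d2 in lysis buffer, 30 min RT; HTRF 665/620 nm read.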

[12] = molecular target: Thyrotropin-releasing hormone receptor (Homo sapiens) (UniProt P34981); assay: qHTS for Small Molecule Agonists and Allosteric Enhancers of Human TRH Receptor: Validation Screen for Agonists (AID 493127;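 active = calcium activation more than 3 SD above the typical response in the agonist read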;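 also: intracellular calcium rise by fluo-8 fluorescence before TRH EC20 addition; 0% is about no effect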); conditions: TRH receptor agonist cell assay; at 2 µM; stronger effect = higher value
Sequence of Thyrotropin-releasing hormone receptor (Homo sapiens) (P34981 whole entry, looked up): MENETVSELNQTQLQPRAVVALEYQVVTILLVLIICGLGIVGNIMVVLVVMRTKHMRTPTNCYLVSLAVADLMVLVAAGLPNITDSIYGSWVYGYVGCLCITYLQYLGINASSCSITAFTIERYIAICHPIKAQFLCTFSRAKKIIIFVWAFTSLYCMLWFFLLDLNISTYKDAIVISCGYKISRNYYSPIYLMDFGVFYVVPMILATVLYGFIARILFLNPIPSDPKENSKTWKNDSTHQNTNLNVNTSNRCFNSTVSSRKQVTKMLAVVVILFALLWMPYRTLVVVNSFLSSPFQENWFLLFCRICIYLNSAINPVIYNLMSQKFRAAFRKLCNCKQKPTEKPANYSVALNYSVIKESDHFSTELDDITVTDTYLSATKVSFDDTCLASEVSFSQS
In short: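 Compound-evoked intracellular calcium release in fluo-8-loaded TRHR cells, read kinetically on FDSS (Ex 480/Em 530, 1 s/cycle) after 23 nL pintool transfer. Agonist phase preceded 10 nM TRH EC20 addition.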

[13] = molecular target: Galactokinase (Homo sapiens) (UniProt P51570); assay: qHTS Validation Assay for Inhibitors of Human Galactokinase (GALK) (AID 493189); also: 0% is about no effect
Sequence of Galactokinase (Homo sapiens) (P51570 whole entry, looked up): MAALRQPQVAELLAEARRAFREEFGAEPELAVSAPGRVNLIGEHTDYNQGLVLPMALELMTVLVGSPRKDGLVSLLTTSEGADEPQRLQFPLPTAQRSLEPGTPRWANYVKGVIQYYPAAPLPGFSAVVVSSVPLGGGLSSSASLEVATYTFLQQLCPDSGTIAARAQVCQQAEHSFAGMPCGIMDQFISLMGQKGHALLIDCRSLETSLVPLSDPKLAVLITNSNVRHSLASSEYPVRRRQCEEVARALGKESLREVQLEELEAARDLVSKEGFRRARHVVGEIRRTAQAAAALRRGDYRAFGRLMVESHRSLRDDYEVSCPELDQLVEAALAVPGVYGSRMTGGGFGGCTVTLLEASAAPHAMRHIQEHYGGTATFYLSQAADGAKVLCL
In short: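 Luminescence from leftover ATP (Kinase-Glo Plus, 10 min) served as read-out after a 1 h room-temperature reaction of 5 nM GALK, 100 uM galactose and 35 uM ATP at pH8.0.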

[14] = Validation screen for small molecules that induce DNA re-replication in SW480 colon adenocarcinoma cells (AID 504364); also: 0% is about no effect
In short: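 Image-based DNA content read-out: Hoechst stain 40 min, total nuclear fluorescence intensity (ex 405 nm, em 500-530 nm) after 48 h compound exposure of 250 SW480 cells/well at 37 C, 5% CO2, versus DMSO vehicle.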

[15] = molecular target: Voltage-gated inwardly rectifying potassium channel KCNH2 (Homo sapiens) (UniProt Q12809); assay: qHTS Assay for Small Molecule Inhibitors of the Human hERG Channel Activity (AID 588834);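 also: potency is read from the fitted curve at half-maximal effect; lower thallium flux fluorescence means stronger hERG block; nearly all actives have a fitted effect of over 50% in size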
Sequence of Voltage-gated inwardly rectifying potassium channel KCNH2 (Homo sapiens) (Q12809 whole entry, looked up): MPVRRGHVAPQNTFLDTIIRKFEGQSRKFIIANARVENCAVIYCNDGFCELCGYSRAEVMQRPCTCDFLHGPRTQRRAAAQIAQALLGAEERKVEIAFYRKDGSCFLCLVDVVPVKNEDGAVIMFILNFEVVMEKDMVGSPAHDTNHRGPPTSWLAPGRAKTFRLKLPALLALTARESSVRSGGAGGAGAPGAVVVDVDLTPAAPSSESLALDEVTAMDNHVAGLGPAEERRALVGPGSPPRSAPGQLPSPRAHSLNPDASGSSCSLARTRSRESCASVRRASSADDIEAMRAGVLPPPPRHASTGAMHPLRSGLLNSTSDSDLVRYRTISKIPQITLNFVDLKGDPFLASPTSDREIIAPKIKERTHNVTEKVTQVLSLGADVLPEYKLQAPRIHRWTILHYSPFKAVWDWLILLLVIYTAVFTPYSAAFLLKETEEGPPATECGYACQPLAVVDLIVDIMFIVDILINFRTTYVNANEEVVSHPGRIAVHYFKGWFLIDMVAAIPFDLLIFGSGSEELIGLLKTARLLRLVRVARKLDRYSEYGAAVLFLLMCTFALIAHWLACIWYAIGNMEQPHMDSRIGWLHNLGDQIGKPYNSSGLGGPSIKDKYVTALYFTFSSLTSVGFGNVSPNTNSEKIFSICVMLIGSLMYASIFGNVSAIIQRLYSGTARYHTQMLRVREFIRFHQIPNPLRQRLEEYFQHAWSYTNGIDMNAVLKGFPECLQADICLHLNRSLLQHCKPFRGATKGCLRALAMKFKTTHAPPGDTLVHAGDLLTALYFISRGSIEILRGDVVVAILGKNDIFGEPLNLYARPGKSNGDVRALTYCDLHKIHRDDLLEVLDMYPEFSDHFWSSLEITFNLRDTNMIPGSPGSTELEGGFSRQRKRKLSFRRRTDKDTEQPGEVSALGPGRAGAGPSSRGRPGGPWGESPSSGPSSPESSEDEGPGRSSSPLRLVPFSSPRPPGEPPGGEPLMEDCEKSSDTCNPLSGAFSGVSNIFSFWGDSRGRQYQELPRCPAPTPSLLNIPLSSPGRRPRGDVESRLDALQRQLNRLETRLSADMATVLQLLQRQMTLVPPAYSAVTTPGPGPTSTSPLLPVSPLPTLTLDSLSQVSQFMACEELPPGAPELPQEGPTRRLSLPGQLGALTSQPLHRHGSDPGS
In short: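 Thallium-flux (FluxOR) read-out on FDSS: fluorescence read 10 s before and 2 min after stimulation buffer. hERG-BacMam-transduced U2OS cells, compound exposure about 10 min. AC50 by standard Hill equation.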

[16] = P-glycoprotein substrates identified in KB-3-1 adenocarcinoma cell line, qHTS therapeutic library screen (AID 1346986); also: nearly all actives have a fitted effect of over 60% in size;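 also: potency is read from the fitted curve at half-maximal effect; potency is for cytotoxicity meaning loss of cell viability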
In short: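 Viability read by CellTiter-Glo after 72 h compound exposure in dose-response of KB-3-1 and KB-8-5-11 (P-gp-high) cells. Hits needed AC50 < 10 uM, >50% maximum response and curve class -1.1 to -2.4. Cherry-picks retested ± tariquidar, including pcDNA/MDR-19 HEK-293 pair.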

[17] = test system: Zika virus NS2B-NS3 protease; assay: Primary screen GU AMC qHTS for Zika virus inhibitors (AID 1347154);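 also: 0% = no-inhibitor control and -100% = no-enzyme control; nearly all actives have a fitted effect of over 70% in size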
In short: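 Fluorogenic AMC-substrate cleavage by noncovalent NS2B-NS3 protease complex (25 nM, pH 8.0 Tris buffer with Tween 20) followed for 15 minutes at room temperature (~20% conversion). Percent inhibition from ex340/em450 signal change, fitted by 4-parameter Hill equation.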

[18] = qHTS to identify inhibitors of the type 1 interferon - major histocompatibility complex class I in skeletal muscle: primary screen against the NCATS Mechanism Interrogation Plate v5.0 (MIPE) Libary (AID 1347411);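 also: plate controls were vehicle for no effect and reference inhibitor for full effect; nearly all actives have a fitted effect of over 65% in size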
In short: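 Luminescence from CRISPR HiBit-tagged endogenous HLA-B in human myoblasts reported MHC class I level after 24 h of IFN-beta (4 ng/ml) plus compound. Compounds ran as 11-point 1:3 series, top 46 uM final.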

[19] = molecular target: Cytochrome P450 2D6 (Homo sapiens) (UniProt P10635); assay: Cytochrome P450 family 2 subfamily D member 6 (CYP2D6) small molecule antagonists: luciferase biochemical (cell-free) qHTS assay (AID 1645840; active = well fitted curve in the direction sought with a large enough effect in the repeat runs; an effect the other way counts as inactive or inconclusive; also: potency is read from the fitted curve at half-maximal effect; nearly all actives have a fitted effect of over 55% in size)
Sequence of Cytochrome P450 2D6 (Homo sapiens) (P10635 whole entry, looked up): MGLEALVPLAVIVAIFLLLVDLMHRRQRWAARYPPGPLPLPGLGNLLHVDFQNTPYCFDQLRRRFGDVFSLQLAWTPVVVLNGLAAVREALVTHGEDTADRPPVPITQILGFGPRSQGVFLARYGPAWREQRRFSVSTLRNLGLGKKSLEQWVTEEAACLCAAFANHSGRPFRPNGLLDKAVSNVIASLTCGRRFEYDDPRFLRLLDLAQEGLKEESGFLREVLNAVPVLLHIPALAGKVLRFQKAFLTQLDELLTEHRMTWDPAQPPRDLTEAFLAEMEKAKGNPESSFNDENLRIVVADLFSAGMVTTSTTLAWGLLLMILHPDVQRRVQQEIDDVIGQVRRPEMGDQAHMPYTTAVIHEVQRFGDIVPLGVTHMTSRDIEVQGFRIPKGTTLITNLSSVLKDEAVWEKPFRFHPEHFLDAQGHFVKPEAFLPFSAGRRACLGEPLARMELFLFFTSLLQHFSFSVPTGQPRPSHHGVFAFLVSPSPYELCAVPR
In short: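 P450-Glo CYP2D6 system: proluciferin substrate converted by enzyme to luciferin, read by luminescence proportional to activity. Enzyme-substrate mix with compound 10 min at room temperature, then NADPH regeneration 1 h before detection reagent.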

[20] = Primary qHTS for inhibitors of nuclear receptor binding SET domain protein 2 (NSD2) in an isogenic RCH-ACV NSD2 p.E1099K mutant (9B) (AID 1645876); also: potency is read from the fitted curve at half-maximal effect; nearly all actives have a fitted effect of over 70% in size
[21] = Primary qHTS for inhibitors of nuclear receptor binding SET domain protein 2 (NSD2) in an RCH-ACV wild type WT cells (2C) (AID 1645877); also: potency is read from the fitted curve at half-maximal effect; nearly all actives have a fitted effect of over 70% in size
[22] = NCATS anti-infectives library activity on HEK293 viability as a counter-qHTS vs the C. elegans viability qHTS (AID 1745854); also: % is scaled to controls: 0 for no effect and ±100 for the full control effect
In short: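 Cytotoxicity counter-screen to a worm viability qHTS: CellTiter-Glo luminescence read 10 min after reagent addition. Compounds (final up to 41.7 uM, a 1:5 dilution series) incubated 24 hr at 37C with 1,500 HEK293 cells per well; digitonin control.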

[23] = NCATS anti-infectives library activity on the primary C. elegans qHTS viability assay (AID 1745855; calls by dose curve)
In short: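 GFP read-out by 488 nm laser cytometry at day 0, 3 and 7, gated on object perimeter, area and peak intensity, scored viability of PE254-GFP-FLuc worms exposed to compound in S medium with bacterial capsules at 21 °C.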

[24] = molecular target: Glutathione peroxidase 1 (Homo sapiens) (UniProt P07203); assay: Primary qHTS Assay for Inhibitors of Recombinant Selenoprotein Glutathione Peroxidase 1 (GPX1) (AID 1845191); also: nearly all actives have a fitted effect of over 65% in size
Sequence of Glutathione peroxidase 1 (Homo sapiens) (P07203 whole entry, looked up): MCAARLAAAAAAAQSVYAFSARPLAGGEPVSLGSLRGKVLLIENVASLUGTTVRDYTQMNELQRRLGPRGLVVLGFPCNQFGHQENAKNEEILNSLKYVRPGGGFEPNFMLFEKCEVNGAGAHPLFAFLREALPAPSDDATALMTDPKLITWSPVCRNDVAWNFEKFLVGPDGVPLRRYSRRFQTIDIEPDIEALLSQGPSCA
In short: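 NADPH consumption tracked by fluorescence at 340/450 nm between t=0 and t=15 min, room temperature. Final mix: 10 nM GPX1, 100 nM glutathione reductase, 1 mM GSH, 0.5 mM NADPH, 0.5 mM cumene hydroperoxide, 0.01% BSA; 30 min compound–enzyme preincubation.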

[25] = molecular target: Phospholipid hydroperoxide glutathione peroxidase GPX4 (Homo sapiens) (UniProt P36969); assay: Primary qHTS Assay for Inhibitors of Recombinant Selenoprotein Glutathione Peroxidase 4 (GPX4) (AID 1845192); conditions: outcome: dose series up to 50 µM unless noted; also: series mostly up to about 50 µM; % is scaled to controls: 0 for no effect and ±100 for the full control effect; nearly all actives have a fitted effect of over 65% in size
Sequence of Phospholipid hydroperoxide glutathione peroxidase GPX4 (Homo sapiens) (P36969 whole entry, looked up): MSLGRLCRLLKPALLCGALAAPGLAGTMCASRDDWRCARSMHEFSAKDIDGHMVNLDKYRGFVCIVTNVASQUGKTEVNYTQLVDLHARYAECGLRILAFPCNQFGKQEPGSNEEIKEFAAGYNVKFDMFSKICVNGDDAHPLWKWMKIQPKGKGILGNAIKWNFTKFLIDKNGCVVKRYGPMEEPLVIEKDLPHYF
In short: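 NADPH consumption followed by fluorescence at 340/450 nm, t=0 and after 15 min at room temperature. Reaction started with cumene hydroperoxide (0.5 mM final) after 30 min compound–GPX4 preincubation; final 200 nM GPX4, 100 nM GR, 1 mM GSH, 0.5 mM NADPH.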

[26] = qHTS drug screen for cell cycle checkpoint inhibitors in PARPi-resistant BRCA-mutant ovarian cancer cell lines. (AID 1963452; calls by dose curve); conditions: PEO1/OlaR viability, CellTiter-Glo luminescence, 96 h, stronger effect = lower value
In short: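 PEO1, PEO4 and PEO1/OlaR ovarian cancer cells, 600 per well, exposed 96 h at 37C to a dilution series. Viability read by CellTiter-Glo luminescence, normalized to DMSO and empty wells; activity summarized as Z-AUC.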

[27] = molecular target: Tyrosine-protein kinase Yes (Homo sapiens) (UniProt P07947); assay: qHTS for small molecule inhibitors of Yes1 kinase: Primary Screen (AID 686947); also: potency is read from the fitted curve at half-maximal effect; nearly all actives have a fitted effect of over 60% in size
In short: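 ADP-Glo luminescence reports ADP formed by 4 nM Yes1 phosphorylating poly(E4Y) (0.3 mg/mL) with 0.1 mM ATP for 60 min at room temperature, following 20 min compound preincubation; normalised between DMSO wells with and without enzyme.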

[28] = qHTS for small molecule inhibitors of Yes1 kinase: Counter Assay (AID 686950);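 also: no kinase present so only ADP-Glo detection of a fixed ADP amount is tested; luminescence from ADP-Glo reporting ADP in a fixed ATP and ADP mixture; series mostly up to about 77 µM; 0% = DMSO wells with ATP plus ADP and -100% = ATP-only wells without ADP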
In short: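 ADP-Glo luminescence read after a 60 min room-temperature incubation of compound with an ATP/ADP mix (0.08 mM/0.02 mM) and no kinase, following a 20 min compound preincubation. Signal scaled between ATP+ADP (max) and 0.1 mM ATP-only (min) wells; Tris pH 7.5, Mg2+, DTT.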

O=S(=O)(NCCNC/C=C/c1ccc(Br)cc1)c1cccc2cnccc12
1.26: Z-AUC ([26]; measured here: PEO1 parental Z-AUC)
active: Potency [4] 8.91 µM | Potency [5] 12.6 µM | Potency [6] 11.2 µM | Potency [7] 5.01 µM | Potency [15] 2.82 µM | Potency [19] 4.77 µM | Potency [20] 16.6 µM | Potency [21] 14.8 µM
0.757: Z-AUC ([26]; measured here: PEO4 Z-AUC)
inactive: Potency [1] | Potency [2] | Potency [3] | Potency [8] | Potency [9] | Potency [10] | outcome [11] | activation [12] 5.62% | outcome [13] | outcome [14] | Potency [16] | Potency [17] | Potency [18] | outcome [22] | Potency [23] | Potency [24] | Potency [25] | Z-AUC [26] 0.684

CN(c1ccc(NC(=O)Nc2ccc(OC(F)(F)F)cc2)cc1)c1ccnc(Nc2cccc(S(N)(=O)=O)c2)n1
active: Potency [27] 0.0823 µM | Potency [16] 18.4 µM | Potency [20] 3.66 µM | Potency [21] 1.03 µM
inactive: outcome [28] | Potency [24]
